DAX1 inh: DAX1 (NR0B1) inhibition, primary screen; HEK293T StAR-luciferase reporter, SF-1/DAX-1 repression relief; 370,000 tested, 1.1% active; inhibition, % at 6.8 µM; AID 652010;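 active = inhibition above the mean over all tested compounds plus 3 SD, cut at about 3.6% in these data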;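 note: 0% = DAX-1 cells with DMSO and 100% = cells lacking DAX-1 with DMSO; higher inhibition means more luminescence from relief of DAX-1 repression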
Wnt bcat act: Wnt/beta-catenin pathway activation. 300,000 tested, 1.2% active. AID 743398. activation, % at 9.35 µM. Wnt/beta-catenin reporter cell assay, activator, plate reader; in the data active = activation above about 30%, passing the limit was not always enough; inconclusive = no clear call, values can overlap the other calls;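 note: 0% = neutral control wells and 100% = positive control wells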
hcDAF-12 act: activates DAF-12 receptor from parasite H. contortus. 370,000 tested, 1.4% active. activation, % at 6.8 µM. HEK293 hcDAF-12 lit1-tk-luc reporter, luminescence; 0% DMSO, 100% Δ7-dafachronic acid;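 active = activation above the mean of all tested compounds plus 3 SD, cut at about 5.5% in these data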;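 note: 100% = response to 3 µM Δ7-dafachronic acid high control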
esBAF inh: SWI/SNF esBAF complex inhibition. mouse ES cells, Bmi1-luciferase knock-in reporter, 24 h; 100% = twice the neutral-well signal. 350,000 tested, 2% active. reporter increase, % at 12.5 µM; in the data active = activation above about 40%; inconclusive = no clear call, values can overlap the other calls;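 note: 0% = median of the plate's neutral control wells and 100% = double that signal; a rise in the Bmi1 reporter signal indicates esBAF inhibition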
ssDAF12 agonist: S. stercoralis DAF-12 activation, primary screen | HEK293 ssDAF-12/GRIP1 lit1-tk-luc reporter, luminescence; % of 3 µM dafachronic acid response | activation, % at 6.8 µM | 370,000 tested, 1% active | AID 652126;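 active = activation above the mean over all tested compounds plus 3 SD, cut at about 0.9% in these data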;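 note: 0% = DMSO-only wells and 100% = 3 µM delta7-dafachronic acid wells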
hgDAF12 agonist: activates the H. glycines DAF-12 receptor ligand-binding domain | HEK293 GAL4-hgDAF12 UAS-luciferase reporter, agonist luminescence; normalized to butyrate control | 370,000 tested, 1.8% active | activation, % at 6.8 µM;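 active = activation above a cutoff set at the mean of all screened compounds plus 3 SD, cut at about 10% in these data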;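 note: 0% = DMSO wells and 100% = sodium butyrate wells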
DAX1 inh confirm: NR0B1 (human) inhibition, confirmation; shares compounds with DAX1 inh; HEK293T StAR-promoter luciferase reporter, SF-1/DAX-1 repression; inhibition, % at 6.8 µM; 2,400 tested, 87% active; AID 652134;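 active = inhibition above the average of every tested compound plus 3 SD, cut at about 3.8% in these data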;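 note: 0% = DAX-1 cells with DMSO and 100% = no DAX-1 control cells with DMSO; active compounds raise luminescence by relieving repression of the StAR reporter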
Target sequence (P51843 whole entry, looked up): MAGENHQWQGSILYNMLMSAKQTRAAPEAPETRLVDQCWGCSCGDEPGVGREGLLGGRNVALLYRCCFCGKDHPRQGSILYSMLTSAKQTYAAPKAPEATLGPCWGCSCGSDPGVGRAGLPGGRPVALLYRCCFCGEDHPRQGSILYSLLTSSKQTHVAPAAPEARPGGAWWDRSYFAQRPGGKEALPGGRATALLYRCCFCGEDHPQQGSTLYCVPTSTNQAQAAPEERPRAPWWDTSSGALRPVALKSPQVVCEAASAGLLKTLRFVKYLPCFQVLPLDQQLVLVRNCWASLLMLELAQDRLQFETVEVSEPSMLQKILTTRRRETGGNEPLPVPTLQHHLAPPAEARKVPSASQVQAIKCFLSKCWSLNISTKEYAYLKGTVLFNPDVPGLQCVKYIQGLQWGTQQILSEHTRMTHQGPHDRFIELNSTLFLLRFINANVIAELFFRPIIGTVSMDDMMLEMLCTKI
SF1 AF2mut Luc: counter-screen for DAX1 inhibitors: nonselective inhibitors with SF-1 AF2 mutant. shares compounds with DAX1 inh. HEK293 StAR-luciferase, luminescence. inhibition, % at 6.8 µM. 2,400 tested, 78% active. AID 652136;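 active = inhibition above the mean of all tested compounds plus 3 SD, cut at about 3% in these data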;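 note: 0% = DAX-1 transfected cells with DMSO and 100% = cells without DAX-1 with DMSO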
LXRb hcDAF ctr: LXR-beta agonism as hcDAF-12 counter-screen; shares compounds with hcDAF-12 act; activation, % at 6.8 µM; 3,400 tested, under 10 active; HEK293 Gal4-LXR tk-luc reporter, luminescence, 24 h; normalized: DMSO 0%, positive control 100%; AID 743027;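 active = mean percent activation of the reporter above a cutoff set as the average over tested compounds plus their standard deviation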
hcDAF12 ag: hcDAF-12 agonism, confirmation assay; 3,400 tested, 61% active; AID 743032; shares compounds with hcDAF-12 act; activation, % at 6.8 µM; HEK293 hcDAF-12 lit1-tk-luc reporter, luminescence; % of Δ7-dafachronic acid response;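 active = mean activation across triplicate tests above the threshold derived from the earlier primary screen, cut at about 5.5% in these data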;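 note: 0% = DMSO only wells and 100% = 3 µM Δ7-dafachronic acid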
hgDAF12 conf: confirmation of H. glycines DAF-12 agonists. shares compounds with hgDAF12 agonist. HEK293 GAL4-hgDAF12 luciferase reporter, agonist mode; percent of butyrate response. activation, % at 6.8 µM. 3,300 tested, 80% active. AID 743050;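 active = mean activation over triplicate wells above the hit cutoff derived from the earlier primary screen, cut at about 11% in these data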;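 note: 0% = DMSO low control and 100% = 2 mM sodium butyrate high control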
LXRb DAF12 ctr: counter-screen for DAF-12 agonists: agonists of human LXR-beta; shares compounds with hgDAF12 agonist; HEK293 Gal4-LXR luciferase reporter, 24 h; activation, % at 6.8 µM; 3,300 tested, under 10 active; AID 743051;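 active = mean activation of the triplicate above a set limit carried over from the primary screen, none filed active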
Numbers without * were called inactive; ? = inconclusive; . = no result shown. Hits are enriched below; roughly 4.2% of the tested compounds scored in any of these assays.

SMILES	DAX1 inh	Wnt bcat act	hcDAF-12 act	esBAF inh	ssDAF12 agonist	hgDAF12 agonist	DAX1 inh confirm	SF1 AF2mut Luc	LXRb hcDAF ctr	hcDAF12 ag	hgDAF12 conf	LXRb DAF12 ctr
CN1C(=O)c2cc(NC(=O)Nc3cccc(Cl)c3)ccc2OC[C@@H]2O[C@H](CC(=O)O)CC[C@H]21	.	.	.	5	.	.	.	.	.	.	.	.
C[C@@H]1CN([C@@H](C)CO)C(=O)c2cc(-c3ccc(F)cc3)cnc2O[C@@H]1CN(C)C(=O)C1CCC1	.	.	.	2	.	.	.	.	.	.	.	.
CC(C)c1cn(CC[C@@H]2CC[C@@H](NS(=O)(=O)c3ccccc3)[C@H](CO)O2)nn1	.	.	.	-3	.	.	.	.	.	.	.	.
C/C(=N/NC(=O)c1ccoc1C)c1cccc(NC(=O)C2CC2)c1	6.1*	9	7.3*	.	1.0*	16*	1	0	0	0	0	0
CCCCNC(=S)Nc1ccc(-c2nc3ccc(C)cc3s2)cc1	7.1*	13	10*	21	1	20*	13*	9.0*	1	5	20*	1
O=C(NC[C@@H]1[C@@H](c2ccccc2)[C@H](CO)N1Cc1cccnc1)c1ccccn1	.	.	.	-7	.	.	.	.	.	.	.	.
Cc1nn(-c2ccccc2)c(Cl)c1/C=N/NC(=O)c1[nH]ncc1Br	12*	22	6.0*	-6	1	15*	13*	7.3*	.	.	15*	1
C[C@H](CO)N1C[C@H](C)[C@@H](CN(C)S(=O)(=O)c2cn(C)cn2)Oc2ccc(NC(=O)CCCN(C)C)cc2C1=O	.	.	.	3	.	.	.	.	.	.	.	.
O=C(CCS(=O)(=O)c1ccccc1)Nc1ccc(-c2nc3ccccc3s2)cc1	6.1*	-6	9.2*	-43	1.2*	18*	13*	8.9*	2	5.7*	15*	1
Cc1ccc(NC(=O)c2ccc(S(=O)(=O)NCc3ccco3)cc2)nc1	3	16	-1	.	-1	5	.	.	.	.	.	.
Cc1ccc(NC(=O)CSc2nccn2Cc2ccco2)c(C)c1	6.3*	37*	7.2*	-41	0	14*	7.8*	3.2*	1	7.0*	14*	1
CCN(CC)C(=O)Oc1ccc2ccccc2c1Br	-1	11	-1	.	-2	3	.	.	.	.	.	.
N#C/C(=C/c1ccco1)c1nc2ccccc2s1	4.8*	51*	20*	.	4.0*	16*	12*	7.7*	1	14*	22*	1
O=C(C[C@@H]1C[C@@H]2c3cc(NC(=O)c4ccc5c(c4)OCO5)ccc3O[C@@H]2[C@H](CO)O1)NCc1cccnc1	.	.	.	-2	.	.	.	.	.	.	.	.
COc1ccc(NC(=O)N(C)C[C@H]2Oc3ccc(NC(=O)Nc4ccccc4)cc3CC(=O)N([C@@H](C)CO)C[C@H]2C)cc1	.	.	.	-1	.	.	.	.	.	.	.	.
CN(C)/C=C/C(=O)c1ccc(Cl)cc1	1	2	-1	21	-2	1	.	.	.	.	.	.
Cc1csc(NC(=O)c2oc3ccccc3c2C)n1	14*	25	18*	?	2.1*	19*	13*	8.0*	2	18*	17*	1
CCOC(=O)c1ccc(CNC(=O)c2cc(COc3ccccc3SC)on2)o1	5.4*	30	4	54*	0	15*	8.8*	4.5*	.	.	18*	1

Source: PubChem BioAssay (several laboratories)
